VACV mCherry inh: vaccinia inhibition (mCherry reporter) | Potency, µM (top dose mostly 36.5 µM), for the others: top-dose activity change, negative = inhibition, most hits filed as inhibitors | Vaccinia virus mCherry reporter infection, fluorescence | 310,000 compounds, 0.63% hits | AID 720579; calls by dose curve; tested in A549 cells; note: potency is the fitted concentration of half-maximal effect; nearly all actives have a fitted effect of over 35% in size
HCV inh: blocks hepatitis C virus; Huh7.5.1 HCVcc-Cre infection, luciferase reporter, 44 h; Potency, µM (titrated, usually from 41.8 µM), inactives show top-dose activity change, negative = inhibition, hits mostly inhibitors; 340,000 compounds, 3.4% hits; AID 651820; active = well fitted inhibition curve with a large enough effect; inconclusive = small, poorly fitted or top-dose-only effect, or another doubt; inactive = no such curve, though single readings can be large or run the other way; note: potency is the fitted concentration of half-maximal effect
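After 44 h co-culture of compound, cells and HCVcc-Cre (~0.5 moi), substrate is added for 15 min at room temperature and luciferase measured over 15 sec. Cells were seeded at 1,000/well and pre-cultured 4 h.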
HCMV antiviral: human cytomegalovirus inhibition. HFF cells, HCMV-luciferase reporter, 72 h; active compounds read low. activity change, negative = inhibition, % at 57.5 µM. 410,000 compounds, 4.5% hits; in the data active = activity change below about -60%; inconclusive = no clear call, values can overlap the other calls; inactive = above about -39%
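Two compound doses tested in HFFs infected with HCMV-luciferase, MOI 1 PFU/cell, 72 h at 37C. Lysate luminescence read with OneGlo; data normalized against buffer-only and 10uM Salinomycin inhibitor controls.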
Vaccinia Venus: vaccinia inhibition (Venus reporter) | 330,000 compounds, 0.46% hits | Potency, µM (titrated, usually from 36.5 µM), without a hit: at the top dose activity change, negative = inhibition, most hits filed as inhibitors | Vaccinia virus Venus reporter expression, fluorescence; calls by dose curve; tested in A549 cells; note: potency is the fitted concentration of half-maximal effect; nearly all actives have a fitted effect of over 30% in size
FMDV inh: foot and mouth disease virus antiviral activity | FMDV antiviral cell-based qHTS | Potency, µM (highest dose often 57.9 µM), for the others: at the highest dose activity change, negative = inhibition, hits mostly inhibitors | 410,000 compounds, 1.2% hits; calls by dose curve; tested in HEK293T cells; note: read-out not given here; potency is the fitted concentration of half-maximal effect; nearly all actives have a fitted effect of over 45% in size
The depositor's hits bear a star; i = inactive; u = inconclusive; x = not tested or not shown; + = active, no number; [ ] = another dose, or the depositor's remark. The list is not random: actives were taken first. Their share in the collection is about 7.3%. % is set by controls: 0 for no effect and ±100 for the full control effect.

SMILES | VACV mCherry inh | HCV inh | HCMV antiviral | Vaccinia Venus | FMDV inh
CC(CNc1nc2ccccc2c2nc(-c3ccccc3)nn12)c1ccccc1 (stereo unspecified) | 0% | x | -94* | 1% | u
CCCCCC(O)(c1ccccc1)C(CN1CCOCC1)c1ccccc1 (stereo unspecified) | x | u | -60* | x | u
CCN1C(=O)N(CC)C(O)(c2ccccc2)C1(O)c1ccccc1 (stereo unspecified) | x | 1% | -62* | -9% | -17%
Cc1cccc(Oc2nc3ccccn3c(=O)c2/C=C(\C#N)c2nc3ccccc3s2)c1C | i | x | -7 | 2% | u
Cc1ccc(Cn2c(SCC(=O)NCC3CCCO3)nc3ccsc3c2=O)cc1 (stereo unspecified) | -8% | 8.9µM* | 0 | -3% | -3%
Cn1cc(CN(CCCN2CCOCC2)C(=S)Nc2cccc(Cl)c2)c2ccccc21 | u | 8.9µM* | -78* | -25% | -16%
c1ccc2sc(Sc3ncnc4sccc34)nc2c1 | -25% | 12% | 155 | -11% | 1%
Cc1c(CCOC(=O)c2cc([N+](=O)[O-])cc([N+](=O)[O-])c2)sc[n+]1CC(=O)c1ccc(Br)cc1 | -13% | 10µM* | -33 | -18% | -28%
CCCCNCC(=O)Nc1sc(C)c(C)c1C(=O)OCC | -5% | 11µM* | 0 | -1% | -5%
Oc1cc2c(cc1O)[C@H]1c3ccc(O)c(O)c3OC[C@@]1(O)C2 | 3% | u | -34 | 64% | -25%
CC1CCN(S(=O)(=O)c2ccc3c(c2)N(CC(=O)N(C)Cc2ccccc2)C(=O)CO3)CC1 | -8% | x | -24 | -7% | -10%
CCOc1ccc(NC(=O)Cn2c(CCC(=O)O)ccc2-c2ccc(Cl)cc2)cc1 | -5% | x | -2 | -8% | -18%
Brc1ccc(CN2CCCc3nc(-c4ccccc4)ccc32)cc1 | x | x | -81* | x | x
CN(Cc1ccc2c(c1)OCO2)C(=O)c1cc(-c2ccccc2)c(N2CCOCC2)s1 | x | 10µM* | 0 | x | -15%
O=C(c1cccc(S(=O)(=O)NCc2ccccc2)c1)N1CCN(Cc2ccccc2)CC1 | x | -7% | -97* | -8% | -18%
O=C(CC1SC(=Nc2ccccc2)N(CCCO)C1=O)Nc1ccc(Cl)cc1 (stereo unspecified) | x | -29% | x | u | 14µM*
COc1ccc(Nc2nc(NC(C)(C)C)nc(N3CCCC3)n2)c(OC)c1 | x | 5.6µM* | -89* | x | u
COc1cc(OC)cc(-c2cc3nc(C)c(CCC(=O)NCc4ccc(Cl)cc4)c(C)n3n2)c1 | -5% | x | -61* | -22% | 13µM*
c1ccc2c(c1)Nc1ccncc1S2 | u | u | -71* | -27% | -15%
O=C(O)c1c(C(=O)O)c2ccccc2[nH]c1=O | x | x | x | x | -3%
CC(=O)NC(CC(=O)Nc1ccc(S(=O)(=O)N2CCCC2)cc1)c1ccccc1 (stereo unspecified) | x | -4% | 14 | x | -19%
O=C(Nc1ccc(OC(=O)N2CCCCC2)cc1)N1CCOCC1 | -21% | -13% | + | -4% | u
FC(F)Oc1ccc(-c2csc(NNC3=NCCCCC3)n2)cc1 | -7% | u | -16 | -13% | 28µM*
CC(=O)N1c2ccc(S(=O)(=O)NCCC(=O)N(C)Cc3ccccc3)cc2CC1C (stereo unspecified) | -5%[7.34 µM] | 14% | 13 | 4%[7.34 µM] | 18%
CSc1ccc(-c2nnc(NC(=O)c3ccc4c(c3)OCCO4)o2)cc1 | -14%[7.34 µM] | x | -17 | -2%[7.34 µM] | -8%
SMILES | VACV mCherry inh | HCV inh | HCMV antiviral | Vaccinia Venus | FMDV inh
Cc1noc(/C=C/c2ccco2)c1S(=O)(=O)N1CCC(C(=O)Nc2ccc(F)cc2F)CC1 | -13% | x | u | -6% | u
Cc1c(Cl)cccc1-n1c(SCC(=O)NCc2ccccc2Cl)nnc1-c1ccncc1 | x | -13% | -102* | x | -25%
Fc1ccc(-c2nc(-c3cccs3)[nH]c2-c2ccc(F)cc2)cc1 | u | u | 76 | u | 28µM*
CC(C)C[C@H]1CN([C@@H](CC(C)C)CN2CCCC2CN2C(=S)NC[C@@H]2Cc2ccc(O)cc2)C(=S)N1CC1CCCCCC1 (stereo partly specified) | u | 5% | -70* | u | u
CNC(=S)NNC(=O)c1ccccc1Br | -14% | 16% | 15 | -11% | 5%
CCN(CC)S(=O)(=O)c1ccc(-c2nnc(SCc3nnc(-c4ccccc4)o3)o2)cc1 | u | -4% | -18 | 0.035µM* | x
Cc1ccc(-n2nnnc2-c2cnc(-c3cccnc3)nc2C(F)(F)F)cc1 | x | 10µM* | u | x | 22µM*
COc1ccc(N(C)S(=O)(=O)c2cccc(C(=O)OCC(=O)c3c(N)n(C)c(=O)n(C)c3=O)c2)cc1 | -12% | u | u | -17% | 22µM*
CCn1cc2nc(SCC(=O)Nc3cc(OC)cc(OC)c3)n(Cc3ccc(Cl)cc3)c(=O)c2n1 | -16% | x | -4 | -19% | -11%
CC(C)C(=O)N1CCN(c2ccc(NC(=O)c3cccs3)cc2)CC1 | i | -1% | 54 | -16% | -20%
O=c1[nH]cnc2nn(C3OC(CO)C(O)C3O)nc12 (stereo unspecified) | x | x | 64 | x | x
CCOC(=O)N1CCN(C(=O)CSCc2nc(-c3ccccc3F)oc2C)CC1 | x | u | -80* | x | -28%
CN(C(=O)/C=C/c1ccc2c(c1)OCO2)c1ccccc1 | i | 8% | 0 | -13% | 42%
CCOc1ccccc1C(=O)Nc1nccs1 | x | 5.6µM* | 9 | -11% | -19%
Cc1ccc(S(=O)(=O)/N=C(\CCl)N2CCOCC2)cc1 | u | 10µM* | 22 | u | 25µM*
CN(C)c1ccc(/C=C2\CCCCC2=O)cc1 | -7% | 14% | 7 | 3% | 12%
CCN(C(=O)CSc1ncc2c(n1)-c1cc(Cl)ccc1N(Cc1ccccc1)S2(=O)=O)c1cccc(C)c1 | i | x | 11 | -4% | 7%
Cc1ccc(C)n1C1C(=O)N(Cc2ccc(C(F)(F)F)cc2)c2ccc(OC(F)(F)F)cc21 (stereo unspecified) | x | x | 1 | x | x
Cc1c(C(=O)Nc2ccc(Oc3ccccc3)cc2)sc2nc3n(c(=O)c12)CCC3 | x | 6.3µM* | -26 | u | u
C/C(=N\O)c1ccc(Cl)c(Cl)c1 | -28% | 7% | x | -16% | 3%
O=C(CC(=O)Nc1ccccc1[N+](=O)[O-])Nc1ccccc1[N+](=O)[O-] | -16% | -4% | -65* | -19% | -14%
O=C(Nc1nnc(C2CCCCC2)s1)C1CCN(C(=O)c2ccco2)CC1 | -14% | x | x | u | x
COc1ccccc1Cn1c(=S)[nH]c2ccc(Br)cc2c1=O | i | u | -86* | -13% | -4%
COc1cc(OC)cc(-c2cc3nc(C)c(CCC(=O)NCc4ccccc4)c(C)n3n2)c1 | u | u | -69* | -25% | 5.6µM*
Cc1ccc(-c2c(NC(=O)C(C)C)n(C)c3ccccc3c2=O)cc1 | -8% | 3.2µM* | -39 | -6% | -8%
C[C@H]1CN([C@@H](C)CO)C(=O)CCCn2cc(nn2)CO[C@@H]1CN(C)S(=O)(=O)c1cn(C)cn1 | x | x | 11 | x | x

Source: PubChem BioAssay
